Source: PubChem BioAssay
The list is not random: actives were taken first. Their share in the collection is about 2.8%.
HIF-2a inh = HIF-2a inhibition; AID 624352; inhibition, % at 18.8 µM; 786-0 RCC cells HIF-2a reporter, luciferase luminescence, overnight; 0.72% of 360,000 active;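 active = inhibition of the luminescence signal of 40% or more relative to plate controls, in a single-dose primary screen at 18.75 µM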
KKLEB cytotox = reduces viability of KKLEB cystic fibrosis airway cells; KKLEB CF airway cells viability, ATPlite luminescence, overnight; active compounds read low; cells stimulated with P. aeruginosa culture filtrate; activity change (cytotoxicity), % at 5 µM; 0.36% of 360,000 active;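 active = corrected activity change at or below -50% at 5 µM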
Shn3 3UTR inh = reduces Shn3 3'UTR luciferase signal in osteoblasts | Clone20 osteoblast Shn3 3'UTR firefly luciferase, 24 h | inhibition, % at 12.5 µM | 0.52% of 360,000 active | AID 588674;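 active = mean inhibition of at least 75% with every replicate also reaching 75%; inconclusive = mean inhibition at least 75% but some replicate below; inactive = mean inhibition below 75%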;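 note: 0% = median of neutral control wells and 100% = pilot-screen positive control compound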
Peg3 prom inh-1 = inhibitors of Peg3 promoter; HeLa PEG-Prom luciferase reporter, luminescence, overnight; inhibition, % at 20 µM; 1.7% of 360,000 active; AID 588405;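 active = inhibition of at least 50% at 20 µM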
MITF TRPM1 inh = reduces MITF-dependent TRPM1 promoter luciferase signal | SK-MEL-5 TRPM1 promoter luciferase, 24 h | inhibition, % at 12.5 µM | 0.83% of 330,000 active | AID 488899;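 active = mean inhibition across replicates of 60% or more, whatever share of single replicates reaches that level; inconclusive = some that reach 60%, reason not given; inactive = mean inhibition across replicates below 60%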
CF NFkB inh = blocks PAF-induced NF-kB reporter in cystic fibrosis cells; KKLEB NF-kB-GFP reporter, GFP fluorescence overnight; inhibition, % at 5 µM; 0.86% of 360,000 active;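 active = at least 50% inhibition at 5 µM, scaled per plate between neutral and stimulator controls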;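 note: PAF is a Pseudomonas aeruginosa culture filtrate used as stimulus; plate controls were PAF-stimulated DMSO wells for no effect and unstimulated DMSO wells for full effect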
Peg3 prom inh-2 = Peg3 promoter inhibition confirmation; shares compounds with Peg3 prom inh-1; HeLa PEG-Prom luciferase reporter, luminescence, overnight; inhibition, % at 20 µM; 84% of 1,300 active; AID 602417;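 active = at 20 µM dose, 40% or more inhibition averaged across four replicates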
CF NFkB inh conf = confirmation of cystic fibrosis induced NF-kB inhibitors; shares compounds with CF NFkB inh; KKLEB CF airway cells, PAF-induced NF-kB-GFP fluorescence, overnight; inhibition, % at 5 µM; 64% of 1,300 active; AID 602472; in the data active = inhibition above about 40%;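 note: stimulus PAF is a Pseudomonas aeruginosa filtrate and not platelet activating factor; plate controls were DMSO wells with stimulus for no effect and unstimulated DMSO wells for full effect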
Mdm2 MdmX conf = Mdm2/MdmX (human) interaction inhibition, confirmed | inhibition, % at 8 µM | SaOS-2 split-luciferase Mdm2/MdmX complementation, luminescence | AID 504601 | 99% of 740 active | shares compounds with HIF-2a inh;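 active = mean inhibition of the luminescence signal across two replicates at or above 26 percent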
HIF-2a inh conf = confirmation of HIF-2a inhibitors; AID 651580; 56% of 1,800 active; inhibition, % at 18.8 µM; 786-0 RCC cells, HIF-2a luciferase reporter luminescence, overnight; shares compounds with HIF-2a inh;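 active = mean inhibition across four replicates of at least 40 percent at the single tested concentration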
HIF-1a counter = HIF-1a inhibition counter-screen for HIF-2a hits; shares compounds with HIF-2a inh; MiaPaCa-2 HIF-1a luciferase reporter, desferoxamine, overnight; inhibition, % at 18.8 µM; 72% of 1,800 active; AID 651589;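 active = mean inhibition of the reporter signal across four replicates at the single tested dose of 50% or more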
The depositor's hits bear a star; ? = inconclusive; nt = not tested or not shown.

SMILES	HIF-2a inh	KKLEB cytotox	Shn3 3UTR inh	Peg3 prom inh-1	MITF TRPM1 inh	CF NFkB inh	Peg3 prom inh-2	HIF-2a inh conf	HIF-1a counter	others
Cc1ccc(C(=O)O/N=C(\N)c2ccccn2)cc1	62*	-22	44	107*	67*	9	77*	nt	nt	Mdm2 MdmX conf=49*
O=[N+]([O-])c1cc(/C=N/NC(=S)Nc2ccccc2Cl)ccc1Cl	70*	7	-16	96*	?	-24	17	11	104*
COc1ccc(C(CCNC(C)c2ccccc2)C(C)C)cc1 (stereo not drawn)	4	-5	-10	-8	nt	6	nt	nt	nt
C[n+]1c(-c2ccccc2)cc2c(=Cc3ccccc3)c3ccccc3n21	61*	-29	85	103*	98*	46	96*	93*	104*
Cn1c(=O)c2c(nc(NCc3ccc4c(c3)OCO4)n2Cc2ccccc2)n(C)c1=O	15	5	60	28	4	5	nt	nt	nt
COc1c(Cl)cnn(-c2ccc(C)cc2)c1=O	-26	2	-10	-19	-7	-15	nt	nt	nt
COC(=O)Cc1[nH]n(-c2nc3ccccc3s2)c(=O)c1C(C)=Nc1ccc(C)cc1	87*	8	49	91*	97*	4	94*	92*	102*
CCSc1nc2ccccc2n1C(=O)/C=C\c1ccc(OC)c(OC)c1	86*	3	-15	106*	69*	82*	94*	31	103*	Mdm2 MdmX conf=102*
CCCN(CC(=O)Nc1ccccc1C)C(=O)CCl	39	-12	3	64*	63*	12	46*	nt	nt	Mdm2 MdmX conf=95*
CC(=O)NC12CC3CC(C1)CC(C(=O)N1CCN(c4ncccn4)CC1)(C3)C2	9	7	10	15	-8	-6	nt	nt	nt
COCCn1c(C)cc(C(=O)CSc2nnc3ccccn23)c1C	44*	-7	37	64*	59	7	54*	76*	49
Cc1cccc(C)c1CC(=O)N1CCOCC1	16	-10	-2	3	-4	-5	nt	nt	nt
COc1ccc(C(=O)CN2C(=O)c3ccccc3S2(=O)=O)cc1	88*	-5	71	98*	nt	8	84*	92*	92*
O=C(Oc1ccc2ccccc2c1)c1ccco1	12	-3	-6	-11	0	18	nt	nt	nt
CC(C)(C)C(=O)Nc1ccc(NC(=O)c2ccco2)nc1	90*	-31	90*	108*	92*	-3	92*	96*	96*	Mdm2 MdmX conf=98*
CCc1ccc(S(=O)(=O)N2CCN(C(=O)c3cccnc3)CC2)cc1	11	0	13	4	-7	-6	nt	nt	nt
N=c1c2c(ncn1CCN1CCOCC1)Oc1ccc3ccccc3c1C2c1ccccc1 (stereo not drawn)	30	-21	20	47	50	9	nt	nt	nt
O=c1ccc(-c2ccc([N+](=O)[O-])cc2)nn1-c1ccccc1	14	7	-8	3	-37	-28	nt	nt	nt
CCCn1c(C)cc(C(=O)CN2C(=O)c3ccccc3S2(=O)=O)c1C	91*	6	83*	89*	nt	-1	87*	95*	95*
CCCC(=O)NC(c1ccc(Cl)cc1)c1ccc2cccnc2c1O (stereo not drawn)	25	0	85	57*	75*	-27	65*	nt	nt	Mdm2 MdmX conf=92*
CC(C)[C@H](NC(=O)OC(C)(C)C)c1cc(C(=O)N[C@@H](C)c2ccccc2)c(N)s1	-6	nt	nt	nt	nt	nt	nt	nt	nt
COc1ccc(C(=O)Nc2nc3ccccc3s2)c(OC)c1	92*	-88*	93*	107*	84*	0	99*	nt	nt	Mdm2 MdmX conf=97*
COc1ccc(-c2cc(-c3ccc(F)cc3)nc(N3CCN(C)CC3)n2)cc1	52*	-35	-7	80*	18	-19	58*	1	70*
CC1=C(C(=O)OCc2ccc3c(c2)OCO3)C(c2ccc(Cl)cc2)NC(=O)N1 (stereo not drawn)	33	-37	12	53*	55	93*	29	nt	nt	Mdm2 MdmX conf=95*
Cn1cnnc1Sc1ccc(C(=O)OCC(=O)Nc2ccccc2)cc1[N+](=O)[O-]	6	-3	-2	-13	2	-1	nt	nt	nt
SMILES	HIF-2a inh	KKLEB cytotox	Shn3 3UTR inh	Peg3 prom inh-1	MITF TRPM1 inh	CF NFkB inh	Peg3 prom inh-2	HIF-2a inh conf	HIF-1a counter	others
Cc1csc(NC(=O)c2cn3ccccc3n2)n1	53*	3	65	69*	54	-28	65*	77*	51*
COc1cccc(CNC(=O)CCl)c1	11	-2	21	-3	-7	-16	nt	nt	nt
Cc1ccc2oc(/N=C(\N)NC(=O)C3CC3)nc2c1	-123	-1	3	-150	6	-8	nt	nt	nt
CCC(=O)N1CCc2cc(Br)c(S(=O)(=O)CCC(=O)NCCc3ccccc3)cc21	16	12	6	1	-1	-16	nt	nt	nt
CS(=O)(=O)c1ccc(-c2cn3cc(C(=O)O)ccc3n2)cc1	48*	-7	8	65*	39	-13	44*	46*	-20
CN(C(=O)COC(=O)CCC(=O)c1ccc(F)cc1)C1CCCCC1	-2	21	-25	10	-8	-30	nt	nt	nt
CC[N+](C)(C)CC/C=C1/c2ccccc2Sc2ccc(Cl)cc21	16	5	-8	-4	nt	-18	nt	nt	nt
Cc1cc(C(=O)CN2C(=O)c3ccccc3S2(=O)=O)c(C)n1CC1CCCO1 (stereo not drawn)	92*	-8	68	96*	83*	-14	93*	98*	104*
CCCCC(=O)NC(c1ccccc1OC)c1ccc2cccnc2c1O (stereo not drawn)	13	-7	94*	62*	78*	-17	69*	nt	nt	Mdm2 MdmX conf=87*
CN(CCC#N)C(=O)COC(=O)c1ccccc1C(=O)c1ccc(Cl)c([N+](=O)[O-])c1	43*	-28	7	95*	66*	76*	33	0	68*	CF NFkB inh conf=97*
C/C(=N/NC(=O)c1cc(C2CC2)[nH]n1)c1cccs1	49*	-12	49	63*	50	14	47*	67*	16
